PubChem BioAssay AID1626 (SRMLSC, 2009)
Values joined by “and” are separate entries in the source; they are usually repeats but may differ in a detail not shown here. Equal entries are not always repeated. The whole screen tested about 220,000 compounds, of which about 2,000 (0.91%) were called active. Another 2% or so got no clear call; they are omitted. Not all results are given here. Measured potencies and affinities stand elsewhere. A number with no mark means an inactive call. Rule as the data show it: inconclusive = inhibition above about 80% without an active follow-up result; inactive = below that; test concentration not stated here.

Assay: M. tuberculosis H37Rv growth inhibitors, H37Rv strain (AID 1626);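 also: bacteria incubated seven days before Alamar blue readout; 0% = bacteria only wells and 100% = bacteria with antibiotic wells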
Conditions: stronger effect = higher value, concentration not given here

SMILES	inhibition
COC(=O)CN(c1ccccc1)S(=O)(=O)c1cc(Br)ccc1OC	5.26%
CCOC(=O)Cc1csc(NC(=O)c2cc3c(s2)CCCC3)n1	6.6%
CCOC(=O)Cc1csc(NC(=O)c2ccc(C)cc2)n1	-1.68%
CSc1ccc(/C=C/C(=O)c2ccc(NC(=O)C(C)C)cc2)cc1	75.2%
CCOC(=O)Nc1ccc(C(=O)/C=C/c2ccccc2)cc1	10.2%
CCOc1ccc(C(=O)/C=C/c2ccc(SC)cc2)cc1	-1.12%
Cc1ccc(/C=C/C(=O)c2ccc(O)cc2)cc1	11.5%
COc1ccccc1/C=C/C(=O)c1ccc(NC(C)=O)cc1	94.1%
CSc1ccc(/C=C/C(=O)Nc2ccccc2)cc1	33.9%
O=C(Nc1nnc(CC2=CCCCC2)s1)Nc1ccccc1F	-2.47%
Cc1nnc2c3ccccc3c(-c3ccccc3)nn12	5.99%
CCCC(=O)c1c[nH]c(C(=O)NCc2ccco2)c1	-9.43%
Cc1ccc(Cn2cc(/C=N/NC(=O)Cc3nnc(NC(=O)c4ccc(C)cc4)s3)c3ccccc32)cc1	7.8%
O=C(CCNC(=O)c1ccco1)NCc1ccccc1	0.15%
COc1ccc(CCNc2nc(N3CCOCC3)nc(N3CCOCC3)n2)cc1OC	8.14%
COc1ccc(N2CCN(c3nc(NCCc4ccc(OC)c(OC)c4)nc(OC)n3)CC2)cc1	34.2%
CC(C)CCN1CCN(Cc2ccc(C#CC(C)(C)O)s2)CC1CCO (stereo not given)	9.71%
CC(=O)c1ccc(-c2ccc(C(=O)N3CCCc4ccccc43)o2)cc1	17.9%
CSc1sc(-c2ccnc(=S)[nH]2)c(-c2ccccc2)c1C#N	-4.19%
O=C(CNCc1ccccc1)Nc1ccc(F)cc1	-5.31%
COc1ccccc1NC(=O)CSCc1nc2ccccc2[nH]1	-0.98%
CCOC(=O)N1CCN(CCC(=O)Nc2cccc(Br)c2)CC1	-0.92% and -12.2%
O=C(CSCc1nc2ccccc2[nH]1)Nc1ccccc1	0.99%
COC(=O)Nc1ccc(Oc2ccccc2)cc1	-4.37%

SMILES	inhibition
Cc1ccc(NC(=O)CNCc2ccccc2)c(Br)c1	-0.29%
Cc1ccc(C(=O)NCc2ccccc2)cc1Br	-8.73%
CCOC(=O)N1CCN(CCC(=O)Nc2ccc(Br)cc2)CC1	-16.8%
CCc1cccc(NC(=S)N(CCCN2CCOCC2)C(C)c2cc3cccc(OC)c3o2)c1 (stereo not given)	-11.9%
COc1ccc(CNC(=O)CCSCc2cccc(Cl)c2)c(OC)c1	-4.73%
O=C(Nc1nc(-c2ccc(S(=O)(=O)N3CCCC3)cc2)cs1)c1ccco1	7.57%
COCCOCCn1c(/C=C/c2ccccc2)nc2ccccc21	11%
O=S(=O)(NCc1ccccc1)c1ccccc1Br	4.19%
CCN(CC)S(=O)(=O)c1ccc2c(c1)nc(CCC(=O)Nc1ccccc1Cc1ccccc1)n2CC	-0.79%
COc1ccc(/C=C2\SC(=S)NC2=O)cc1OS(=O)(=O)c1ccc(NC(C)=O)cc1	-3.97%
Cc1ccccc1N(CC(=O)Nc1ccccc1C(=O)O)S(C)(=O)=O	-1.04%
CCN(CC)c1nc(-c2nn[nH]n2)nc(N(CC)CC)n1	-3.01%
O=C(O)/C=C\C(=O)Nc1ccc(Oc2ccccc2)cc1	-4.64%
CCOC(=O)C(=O)Nc1ccc(Oc2ccccc2)cc1	-13.3%
CC(C)(C)NC(=O)C1CC(=O)OC12CCOC(C)(C)C2 (stereo not given)	0.06%
COC(=O)CN(c1ccccc1)S(=O)(=O)c1ccc(F)cc1	-4.89%
O=[N+]([O-])C(=c1ccc2c(c1)N1C3=C(CCCC3)CC3CCCCC31N=2)[N+](=O)[O-] (stereo not given)	-8.62%
O=C(CSCC(=O)NC1CCCC1)Nc1ccccc1	6.01%
O=C(CSCC(=O)NC1CC1)Nc1ccccc1	-9.05%
CC(=O)c1ccc(NC(=O)CSCCO)cc1	-4.48%
CC(=O)c1ccc(NC(=O)CSC(C)C)cc1	0.93%
CC(=O)Nc1ccc(S(=O)(=O)N2CCN(C(C)CCc3ccccc3)CC2)cc1 (stereo not given)	-9.9%
CCc1ccc(OCCCC(=O)O)c(Br)c1	-8.18%
COC(=O)c1ccc(COc2ccc3c4c(c(=O)oc3c2)CCC4)o1	-7.47%

SMILES	inhibition
Cc1cc(C)n2nc(SCC(=O)N/N=C/c3cccc(Br)c3)nc2n1	-4.74%
O=C(NC1(C(F)(F)F)C(=O)Nc2c1c(=O)[nH]c(=O)n2Cc1ccco1)C1CC1 (stereo not given)	1%
C=CCNC(=O)CSc1nnc(-c2ccccc2Cl)n1-c1c(C)n(C)n(-c2ccccc2)c1=O	-3.15%
COc1ccc(CCNC(=O)CSc2cn(Cc3cccc(C)c3)c3ccccc23)cc1OC	4.76%
CCc1nc2c(c(=O)[nH]1)C1(CCCC1)Cc1ccccc1-2	12.8%
O=c1[nH]c(NCCO)nc2c1C1(CCCCC1)Cc1ccccc1-2	-9.4%
O=c1[nH]c(CN(CCO)CCO)nc2c1C1(CCCCC1)Cc1ccccc1-2	8.33%
O=c1[nH]c(NCCO)nc2c1C1(CCCC1)Cc1ccccc1-2	-4.7%
COc1cccc2c3c(c(C)nc12)CC(C)O3 (stereo not given)	-3.67%
Cc1cc2c(C)nc3ccccc3c2o1	-3.45%
Cc1cc(C(=O)NNC(=O)CCCCC(=O)NNC(=O)c2cc(C)[nH]n2)n[nH]1	1.69%
O=C(CCCSc1nc(-c2ccco2)cc(C(F)(F)F)n1)Nc1ccc2c(c1)OCO2	6.6%
Cc1ccccc1Sc1ncnc2onc(C)c12	-3.01%
Cc1noc2ncnc(Sc3ccccc3Cl)c12	8.85%
CCn1c(SCc2ccc(C(=O)Nc3nccs3)cc2)nnc1-c1ccc(NC(C)=O)cc1	0.27%
CCn1c(SCc2ccc(C(=O)Nc3nccs3)cc2)nnc1-c1ccc(N)cc1	2.31%
COC(=O)CNC(=O)c1cn(CC(C)C)c(=O)c2cc(OC)c(OC)cc12	-2.81%
CC1CC(=O)c2cnc(N3CCOCC3)nc2C1 (stereo not given)	5.78%
O=C(CSc1nnnn1C1CCCC1)NCc1ccccc1	-3.18%
CCCn1c(=N)n(CC(O)COc2cccc(C)c2)c2ccccc21 (stereo not given)	4.16%
COc1ccc(OCC(O)Cn2c(=N)n(CCN3CCOCC3)c3ccccc32)cc1 (stereo not given)	3.12%
N=c1n(CCN2CCCCC2)c2ccccc2n1CC(O)COc1ccccc1 (stereo not given)	-5.72%
CCCCn1c(=N)n(CC(O)COc2cccc(C)c2)c2ccccc21 (stereo not given)	0.69%
CC(C)N1CCN(Cc2nc3c(s2)CCCC3)CC1CCO (stereo not given)	-2.24%

SMILES	inhibition
COc1cc([C@@H]2c3cc4c(cc3[C@@H](NC3CCN(Cc5ccccc5)CC3)[C@H]3COC(=O)[C@H]23)OCO4)cc(OC)c1O	51.2%
CC1=C(C(=O)OCc2ccc(C)cc2)C(c2ccc(O)c([N+](=O)[O-])c2)NC(=O)N1 (stereo not given)	-1.03%
COc1ccc(S(=O)(=O)N(CC(=O)NCC2CCCO2)c2ccccc2)cc1OC (stereo not given)	-6.11%
Cc1cc(-c2ccc(Cl)cc2Cl)c(C#N)c(=O)[nH]1	-3.23%
Cc1ncn2cc(-c3ccc(Cl)cc3Cl)[nH]c(=O)c12	11.2%
O=c1[nH]c(=O)n(-c2ccccc2)c2c1C(C(F)(F)F)(C(F)(F)F)N=C(CCC1CCCCC1)N2	-0.92%
Cc1nc(N2CCN(c3ccccn3)CC2)c2c(C)c(C(=O)Nc3ccc(F)cc3F)sc2n1	79.3%
Cc1nc(N2CCCCC2)c2c(C)c(C(=O)Nc3ccccc3C(F)(F)F)sc2n1	1.26%
Cc1nc(N2CCOCC2)c2c(C)c(C(=O)Nc3ccccc3Cl)sc2n1	0.57%
Cc1nc(N2CCOCC2)c2c(C)c(C(=O)Nc3ccc(F)cc3F)sc2n1	-1.7%
CCN=C1NN=C(c2cc(C)n(Cc3ccco3)c2C)CS1	8.94%
CCN(CCCNC(=O)CN(C)S(=O)(=O)c1ccc2c(c1)CCC(=O)N2)c1cccc(C)c1	-2.39%
O=C(COC(=O)C1CCN(S(=O)(=O)c2cccs2)CC1)Nc1ccccc1Br	-7.27%
O=c1[nH]c2ccccc2n1CCCN1CCCCC1	-2.47%
CCCCn1c(=O)[nH]c2ccccc21	3.85%
O=C(Nc1cccc(Cl)c1)/C(=C\c1cccnc1)NC(=O)c1ccco1	2.59%
Cc1ccc(OCCNC(=O)c2cccc(Oc3ccc(C(F)(F)F)cc3[N+](=O)[O-])c2)cc1	1.39%
CN1CCN(Cc2c(O)ccc3cc(Br)ccc23)CC1	21%
Oc1ccc2ccccc2c1CN1CCCC1	12.7%
Cc1ccc2c(c1)C1CN(C)CCC1N2C(=O)c1cn(-c2ccccc2)nc1-c1ccccc1 (stereo not given)	10.5%
O=C(CNC(=O)c1ccc(-c2ccccc2)cc1)OCc1c(Cl)cccc1Cl	-1.9%
CC(=O)Nc1ccc(C(=O)NCC(=O)OCc2c(F)cccc2Cl)cc1	-1.08%
COc1ccc(N(C(=O)c2ccco2)C(C(=O)NC2CCCC2)c2ccc(N(C)C)cc2)cc1 (stereo not given)	-10.8%
